High-throughput results: PubChem, several laboratories
The list is not random: actives were taken first. Their share in the collection is about 27%.
CYP2C9 act = CYP2C9 (human) activation; 96,000 compounds, 1.4% hits; activation factor at 5 µM; recombinant CYP2C9, luciferin-H conversion, luminescence; stronger effect = higher value; factor 1 = untreated enzyme, 0 = blocked;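 active = activation factor of 2 or more for CYP2C9 at a 5 µM dose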;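 also: 0 = sulfaphenazole-blocked wells and 1 = vehicle-only wells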
sEH activator = activators of human soluble epoxide hydrolase | activation, % at 2 µM | 91,000 compounds, 0.04% hits | P34913 | purified human sEH enzymatic activity, activator screen; in the data active = activation above about 37%
CYP2C19 activ = increases human CYP2C19 enzyme activity | 96,000 tested, under 10 active | P33261 | activation factor at 5 µM | recombinant CYP2C19, luciferin-H EGE luminescence; stronger effect = higher value; 0 = fully inhibited enzyme, 1 = untreated enzyme;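 active = activation factor of at least 2 at 5 µM in the primary screen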;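 also: 0 = wells with 2.5 mM tranylcypromine and 1 = vehicle-only wells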
sEH inhibitor = soluble epoxide hydrolase (human) inhibition | P34913 | recombinant human sEH enzymatic activity assay | inhibition, % at 2 µM | 91,000 compounds, 0.34% hits | AID 707; in the data active = inhibition above about 80%
CYP2C19 inhib = inhibitors of human CYP2C19; CYP2C19 Supersomes, luciferin-H EGE luminescence, 30 min; inhibition, % at 5 µM; 96,000 compounds, 21% hits; AID 778;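 active = CYP2C19 inhibition above a set limit at 5 µM in the primary screen, cut at about 50% in these data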;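 also: plate controls were negative control wells for no effect and 2.5 mM tranylcypromine positive control for full effect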
CYP2C9 inhib = blocks human cytochrome P450 2C9; CYP2C9 Supersomes, luciferin-H conversion, luminescence; inhibition, % at 5 µM; 96,000 compounds, 20% hits; AID 777;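 active = blocking of liver enzyme CYP2C9 beyond about 50% at 5 µM, limit read from the data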
Active calls of the source: *; · = no result shown.

SMILES	CYP2C9 act	sEH activator	CYP2C19 activ	sEH inhibitor	CYP2C19 inhib	CYP2C9 inhib
c1ccc(CSc2nnc(-c3ccco3)n2Cc2ccco2)cc1	0.8	-1	0.2	2	78*	22
O=C(CSc1nnc(-c2ccc(O)cc2)o1)N1CCOCC1	2.5*	·	1	·	-5	-148
O=C(CSc1nnc(-c2ccccn2)n1Cc1ccco1)c1ccccc1	0.5	10	1	-8	-1	51*
N#Cc1c(NC(=O)CSc2ncccn2)oc(-c2ccccc2)c1-c1ccccc1	·	-11	·	14	·	·
O=C(Cn1nnc(-c2ccccc2NC(=O)c2ccco2)n1)NC1CCCCC1	0.4	-41	0.7	42	26	64*
N#Cc1c(NC(=O)c2ccc(Cn3cc(Br)cn3)o2)sc2c1CCCCCC2	0.4	-9	0.7	14	31	58*
Cc1ccc(C(=O)NNC(=S)NC(=O)COc2ccccc2)cc1	0.2	0	0.7	2	32	78*
CCN(CC)S(=O)(=O)c1cccc(-c2nnc(SC(C)C(=O)NCCC3=CCCCC3)o2)c1 (centres undefined)	·	-84	·	85*	·	·
CCOC(=O)N1CCN(C(=O)C2CCCCC2)CC1	0.8	12	0.7	-12	32	25
Cc1cc(Cl)ccc1OC(C)C(=O)Nc1ccc(S(=O)(=O)Nc2cnc3ccccc3n2)cc1 (centres undefined)	0.1	10	1	-9	-4	88*
Nc1cc(=O)[nH]c(SCCNS(=O)(=O)c2ccccc2)n1	1	-7	1	5	-2	-3
CCOc1ncccc1C(=O)N(C)CC1COc2ccccc2O1 (centres undefined)	0.4	-1	0.1	4	85*	63*
COc1cccc(C(=O)Nc2cc(NC(=O)c3ccco3)ccc2OC)c1	0.7	1	0.7	0	29	32
COc1ccccc1C(=O)Nc1c2c(nn1-c1cccc(C)c1C)CS(=O)(=O)C2	1.1	3	1	-4	-2	-8
CCSC(=O)N(CC)CC(=O)Nc1c(CC)cccc1CC	0.7	11	0.6	-8	42	28
Cc1ccc(NC(=O)CS(=O)CC(=O)N(C2CCCC2)C(C)C(=O)NC2CCCCC2)cc1 (centres undefined)	·	7	·	-7	·	·
Cc1nn(Cc2c(Cl)cccc2Cl)c(C)c1NC(=O)c1cnn2c(C(F)F)cc(-c3ccccc3)nc12	0.4	-18	0.7	20	27	63*
CCOC(=O)N1CCC(NC(=O)c2ccc3c(c2)N(Cc2ccc(C)cc2)CCS3)CC1	0.6	-12	1	14	4	38
COc1ccc(C(=O)CSc2nnc(-c3ccco3)n2CC2CCCO2)cc1 (centres undefined)	0.8	-1	0.7	0	26	24
O=C(Nc1ccc(OC(F)F)cc1)Nc1cccc(C(F)(F)F)c1	0.8	-86	0.7	86*	29	25
COCCN(C(=O)CCC(=O)Nc1cccnc1)C(C(=O)NC1CCCCC1)c1ccccc1 (centres undefined)	0.7	-8	0.8	8	16	26
O=C(NCC1CCCO1)C1c2ccccc2C(=O)N1Cc1ccc2c(c1)OCO2 (centres undefined)	0.9	-7	1	9	3	5
c1ccc(-c2noc(-c3ccc4c(c3)OCO4)n2)nc1	0.1	·	0.2	·	79*	92*
COc1cc(/C=N/NC(=O)CCc2c(C)n[nH]c2C)cc(OC)c1OC	0.7	14	0.4	-13	55*	33
COc1cc(C)c(Cl)cc1S(=O)(=O)NCc1ccco1	2*	-8	0	8	98*	-100
CCS(=O)(=O)NCCCc1ccccc1	1.2	14	1	-17	1	-22
Cc1cccc(NC(=O)CSc2nnc(C)n2Cc2ccccc2)c1	1	-8	0.4	5	59*	-5
Cc1cc(C(F)(F)F)c(C#N)c(=O)[nH]1	·	3	·	-3	·	·
COc1ccccc1C1CC(c2ccc(Cl)cc2)Nc2ncnn21 (centres undefined)	0.3	-4	0	2	98*	70*
